# Laboratory results published in article PMC11006913.
# Changes are numbered by the printed parent chain.
# Columns and labels:
# Assay in all cases: PBM; 200 nM protein, PBS
# Settings in all cases: dsDNA, one strand shown
# SIX6 [1] = target: T1, SIX6 (Homo sapiens, UniProt O95475 114-200, L167I)
# T1 sequence: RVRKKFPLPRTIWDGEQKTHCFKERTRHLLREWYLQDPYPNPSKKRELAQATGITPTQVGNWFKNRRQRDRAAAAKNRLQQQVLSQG
# SIX6 [2] = target: T2, SIX6 (Homo sapiens, UniProt O95475 114-200, L143V)
# T2 sequence: T1 sequence with L30V, I54L
# SIX6 [3] = target: T3, SIX6 (Homo sapiens, UniProt O95475 114-200, H141N)
# T3 sequence: T1 sequence with H28N, I54L
# SIX6 [4] = target: T4, SIX6 (Homo sapiens, UniProt O95475 114-200, T165P)
# T4 sequence: T1 sequence with T52P, I54L
# SIX6 [5] = target: T5, SIX6 (Homo sapiens, UniProt O95475 114-200, L167M)
# T5 sequence: T1 sequence with I54M
# SIX6 [6] = target: T6, SIX6 (Homo sapiens, UniProt O95475 114-200, L143M)
# T6 sequence: T1 sequence with L30M, I54L
# SIX6 [7] = target: T7, SIX6 (Homo sapiens, UniProt O95475 114-200, L143I)
# T7 sequence: T1 sequence with L30I, I54L
# SIX6 [8] = target: T8, SIX6 (Homo sapiens, UniProt O95475 114-200, T165G)
# T8 sequence: T1 sequence with T52G, I54L
# SIX6 [9] = target: T9, SIX6 (Homo sapiens, UniProt O95475 114-200, T139Q)
# T9 sequence: T1 sequence with T26Q, I54L
# SIX6 [10] = target: T10, SIX6 (Homo sapiens, UniProt O95475 114-200, T165A)
# T10 sequence: T1 sequence with T52A, I54L
# SIX6 [11] = target: T11, SIX6 (Homo sapiens, UniProt O95475 114-200, L167V)
# T11 sequence: T1 sequence with I54V
# SIX6 [12] = target: T12, SIX6 (Homo sapiens, UniProt O95475 114-200)
# T12 sequence: T1 sequence with I54L
# SIX6 [13] = target: T13, SIX6 (Homo sapiens, UniProt O95475 114-200, T165I)
# T13 sequence: T1 sequence with T52I, I54L
Sequence,binding signal (SIX6 [1]),binding signal (SIX6 [2]),binding signal (SIX6 [3]),binding signal (SIX6 [4]),binding signal (SIX6 [5]),binding signal (SIX6 [6]),binding signal (SIX6 [7]),binding signal (SIX6 [8]),binding signal (SIX6 [9]),binding signal (SIX6 [10]),binding signal (SIX6 [11]),binding signal (SIX6 [12]),binding signal (SIX6 [13])
ATATCCTA,"10.8 upbm affinity estimate (log intensity, higher = more binding, comparable within an allelic series)","10.2 upbm affinity estimate (log intensity, higher = more binding, comparable within an allelic series)","10.8 upbm affinity estimate (log intensity, higher = more binding, comparable within an allelic series)","9.8 upbm affinity estimate (log intensity, higher = more binding, comparable within an allelic series)","10.6 upbm affinity estimate (log intensity, higher = more binding, comparable within an allelic series)","10.7 upbm affinity estimate (log intensity, higher = more binding, comparable within an allelic series)","10.2 upbm affinity estimate (log intensity, higher = more binding, comparable within an allelic series)","10.8 upbm affinity estimate (log intensity, higher = more binding, comparable within an allelic series)","10.9 upbm affinity estimate (log intensity, higher = more binding, comparable within an allelic series)","10.7 upbm affinity estimate (log intensity, higher = more binding, comparable within an allelic series)","10.6 upbm affinity estimate (log intensity, higher = more binding, comparable within an allelic series)","10.7 upbm affinity estimate (log intensity, higher = more binding, comparable within an allelic series)","10.7 upbm affinity estimate (log intensity, higher = more binding, comparable within an allelic series)"
GAGTATCA,"11.2 upbm affinity estimate (log intensity, higher = more binding, comparable within an allelic series)","10.2 upbm affinity estimate (log intensity, higher = more binding, comparable within an allelic series)","11.3 upbm affinity estimate (log intensity, higher = more binding, comparable within an allelic series)","9.54 upbm affinity estimate (log intensity, higher = more binding, comparable within an allelic series)","10.6 upbm affinity estimate (log intensity, higher = more binding, comparable within an allelic series)","10.9 upbm affinity estimate (log intensity, higher = more binding, comparable within an allelic series)","10.3 upbm affinity estimate (log intensity, higher = more binding, comparable within an allelic series)","11.3 upbm affinity estimate (log intensity, higher = more binding, comparable within an allelic series)","11.2 upbm affinity estimate (log intensity, higher = more binding, comparable within an allelic series)","11.2 upbm affinity estimate (log intensity, higher = more binding, comparable within an allelic series)","11 upbm affinity estimate (log intensity, higher = more binding, comparable within an allelic series)","10.9 upbm affinity estimate (log intensity, higher = more binding, comparable within an allelic series)","11.1 upbm affinity estimate (log intensity, higher = more binding, comparable within an allelic series)"
AGGGTATC,"11.2 upbm affinity estimate (log intensity, higher = more binding, comparable within an allelic series)","10.2 upbm affinity estimate (log intensity, higher = more binding, comparable within an allelic series)","11.2 upbm affinity estimate (log intensity, higher = more binding, comparable within an allelic series)","9.36 upbm affinity estimate (log intensity, higher = more binding, comparable within an allelic series)","10.7 upbm affinity estimate (log intensity, higher = more binding, comparable within an allelic series)","11 upbm affinity estimate (log intensity, higher = more binding, comparable within an allelic series)","10.4 upbm affinity estimate (log intensity, higher = more binding, comparable within an allelic series)","11.4 upbm affinity estimate (log intensity, higher = more binding, comparable within an allelic series)","11.4 upbm affinity estimate (log intensity, higher = more binding, comparable within an allelic series)","11.1 upbm affinity estimate (log intensity, higher = more binding, comparable within an allelic series)","10.9 upbm affinity estimate (log intensity, higher = more binding, comparable within an allelic series)","11.1 upbm affinity estimate (log intensity, higher = more binding, comparable within an allelic series)","11 upbm affinity estimate (log intensity, higher = more binding, comparable within an allelic series)"
CCAGTGCG,"8.98 upbm affinity estimate (log intensity, higher = more binding, comparable within an allelic series)","8.96 upbm affinity estimate (log intensity, higher = more binding, comparable within an allelic series)","9 upbm affinity estimate (log intensity, higher = more binding, comparable within an allelic series)","9.02 upbm affinity estimate (log intensity, higher = more binding, comparable within an allelic series)","8.94 upbm affinity estimate (log intensity, higher = more binding, comparable within an allelic series)","8.99 upbm affinity estimate (log intensity, higher = more binding, comparable within an allelic series)","9.05 upbm affinity estimate (log intensity, higher = more binding, comparable within an allelic series)","9.12 upbm affinity estimate (log intensity, higher = more binding, comparable within an allelic series)","9.15 upbm affinity estimate (log intensity, higher = more binding, comparable within an allelic series)","9.01 upbm affinity estimate (log intensity, higher = more binding, comparable within an allelic series)","9.07 upbm affinity estimate (log intensity, higher = more binding, comparable within an allelic series)","9.01 upbm affinity estimate (log intensity, higher = more binding, comparable within an allelic series)","8.95 upbm affinity estimate (log intensity, higher = more binding, comparable within an allelic series)"
GATATCCC,"11.1 upbm affinity estimate (log intensity, higher = more binding, comparable within an allelic series)","10.2 upbm affinity estimate (log intensity, higher = more binding, comparable within an allelic series)","11.1 upbm affinity estimate (log intensity, higher = more binding, comparable within an allelic series)","9.49 upbm affinity estimate (log intensity, higher = more binding, comparable within an allelic series)","10.8 upbm affinity estimate (log intensity, higher = more binding, comparable within an allelic series)","11 upbm affinity estimate (log intensity, higher = more binding, comparable within an allelic series)","10.2 upbm affinity estimate (log intensity, higher = more binding, comparable within an allelic series)","11.2 upbm affinity estimate (log intensity, higher = more binding, comparable within an allelic series)","11.1 upbm affinity estimate (log intensity, higher = more binding, comparable within an allelic series)","11 upbm affinity estimate (log intensity, higher = more binding, comparable within an allelic series)","11 upbm affinity estimate (log intensity, higher = more binding, comparable within an allelic series)","11 upbm affinity estimate (log intensity, higher = more binding, comparable within an allelic series)","11 upbm affinity estimate (log intensity, higher = more binding, comparable within an allelic series)"
GTATCAGA,"11.1 upbm affinity estimate (log intensity, higher = more binding, comparable within an allelic series)","10.3 upbm affinity estimate (log intensity, higher = more binding, comparable within an allelic series)","11.1 upbm affinity estimate (log intensity, higher = more binding, comparable within an allelic series)","9.63 upbm affinity estimate (log intensity, higher = more binding, comparable within an allelic series)","10.6 upbm affinity estimate (log intensity, higher = more binding, comparable within an allelic series)","10.9 upbm affinity estimate (log intensity, higher = more binding, comparable within an allelic series)","10.2 upbm affinity estimate (log intensity, higher = more binding, comparable within an allelic series)","11.1 upbm affinity estimate (log intensity, higher = more binding, comparable within an allelic series)","11.1 upbm affinity estimate (log intensity, higher = more binding, comparable within an allelic series)","11.1 upbm affinity estimate (log intensity, higher = more binding, comparable within an allelic series)","10.9 upbm affinity estimate (log intensity, higher = more binding, comparable within an allelic series)","10.9 upbm affinity estimate (log intensity, higher = more binding, comparable within an allelic series)","10.8 upbm affinity estimate (log intensity, higher = more binding, comparable within an allelic series)"
AGATATCA,"11.4 upbm affinity estimate (log intensity, higher = more binding, comparable within an allelic series)","10.5 upbm affinity estimate (log intensity, higher = more binding, comparable within an allelic series)","11.4 upbm affinity estimate (log intensity, higher = more binding, comparable within an allelic series)","10.1 upbm affinity estimate (log intensity, higher = more binding, comparable within an allelic series)","10.8 upbm affinity estimate (log intensity, higher = more binding, comparable within an allelic series)","11 upbm affinity estimate (log intensity, higher = more binding, comparable within an allelic series)","10.4 upbm affinity estimate (log intensity, higher = more binding, comparable within an allelic series)","11.2 upbm affinity estimate (log intensity, higher = more binding, comparable within an allelic series)","11.1 upbm affinity estimate (log intensity, higher = more binding, comparable within an allelic series)","11.2 upbm affinity estimate (log intensity, higher = more binding, comparable within an allelic series)","11.2 upbm affinity estimate (log intensity, higher = more binding, comparable within an allelic series)","11 upbm affinity estimate (log intensity, higher = more binding, comparable within an allelic series)","11.1 upbm affinity estimate (log intensity, higher = more binding, comparable within an allelic series)"
GGCCGCCA,"8.71 upbm affinity estimate (log intensity, higher = more binding, comparable within an allelic series)","8.68 upbm affinity estimate (log intensity, higher = more binding, comparable within an allelic series)","8.73 upbm affinity estimate (log intensity, higher = more binding, comparable within an allelic series)","8.9 upbm affinity estimate (log intensity, higher = more binding, comparable within an allelic series)","8.74 upbm affinity estimate (log intensity, higher = more binding, comparable within an allelic series)","8.71 upbm affinity estimate (log intensity, higher = more binding, comparable within an allelic series)","8.7 upbm affinity estimate (log intensity, higher = more binding, comparable within an allelic series)","8.66 upbm affinity estimate (log intensity, higher = more binding, comparable within an allelic series)","8.63 upbm affinity estimate (log intensity, higher = more binding, comparable within an allelic series)","8.66 upbm affinity estimate (log intensity, higher = more binding, comparable within an allelic series)","8.8 upbm affinity estimate (log intensity, higher = more binding, comparable within an allelic series)","8.68 upbm affinity estimate (log intensity, higher = more binding, comparable within an allelic series)","8.7 upbm affinity estimate (log intensity, higher = more binding, comparable within an allelic series)"
ATATCCCC,"10.9 upbm affinity estimate (log intensity, higher = more binding, comparable within an allelic series)","10.3 upbm affinity estimate (log intensity, higher = more binding, comparable within an allelic series)","10.9 upbm affinity estimate (log intensity, higher = more binding, comparable within an allelic series)","9.7 upbm affinity estimate (log intensity, higher = more binding, comparable within an allelic series)","10.9 upbm affinity estimate (log intensity, higher = more binding, comparable within an allelic series)","10.9 upbm affinity estimate (log intensity, higher = more binding, comparable within an allelic series)","10.3 upbm affinity estimate (log intensity, higher = more binding, comparable within an allelic series)","10.9 upbm affinity estimate (log intensity, higher = more binding, comparable within an allelic series)","10.9 upbm affinity estimate (log intensity, higher = more binding, comparable within an allelic series)","10.8 upbm affinity estimate (log intensity, higher = more binding, comparable within an allelic series)","10.7 upbm affinity estimate (log intensity, higher = more binding, comparable within an allelic series)","10.9 upbm affinity estimate (log intensity, higher = more binding, comparable within an allelic series)","10.9 upbm affinity estimate (log intensity, higher = more binding, comparable within an allelic series)"
ATGATACA,"11.3 upbm affinity estimate (log intensity, higher = more binding, comparable within an allelic series)","10.5 upbm affinity estimate (log intensity, higher = more binding, comparable within an allelic series)","11.3 upbm affinity estimate (log intensity, higher = more binding, comparable within an allelic series)","9.98 upbm affinity estimate (log intensity, higher = more binding, comparable within an allelic series)","10.8 upbm affinity estimate (log intensity, higher = more binding, comparable within an allelic series)","11.1 upbm affinity estimate (log intensity, higher = more binding, comparable within an allelic series)","10.5 upbm affinity estimate (log intensity, higher = more binding, comparable within an allelic series)","11.3 upbm affinity estimate (log intensity, higher = more binding, comparable within an allelic series)","11.2 upbm affinity estimate (log intensity, higher = more binding, comparable within an allelic series)","11.2 upbm affinity estimate (log intensity, higher = more binding, comparable within an allelic series)","11.1 upbm affinity estimate (log intensity, higher = more binding, comparable within an allelic series)","11.1 upbm affinity estimate (log intensity, higher = more binding, comparable within an allelic series)","11.1 upbm affinity estimate (log intensity, higher = more binding, comparable within an allelic series)"
ATATACAC,"10.9 upbm affinity estimate (log intensity, higher = more binding, comparable within an allelic series)","10.4 upbm affinity estimate (log intensity, higher = more binding, comparable within an allelic series)","10.9 upbm affinity estimate (log intensity, higher = more binding, comparable within an allelic series)","10.1 upbm affinity estimate (log intensity, higher = more binding, comparable within an allelic series)","10.8 upbm affinity estimate (log intensity, higher = more binding, comparable within an allelic series)","10.9 upbm affinity estimate (log intensity, higher = more binding, comparable within an allelic series)","10.4 upbm affinity estimate (log intensity, higher = more binding, comparable within an allelic series)","11.1 upbm affinity estimate (log intensity, higher = more binding, comparable within an allelic series)","11 upbm affinity estimate (log intensity, higher = more binding, comparable within an allelic series)","10.9 upbm affinity estimate (log intensity, higher = more binding, comparable within an allelic series)","10.7 upbm affinity estimate (log intensity, higher = more binding, comparable within an allelic series)","10.9 upbm affinity estimate (log intensity, higher = more binding, comparable within an allelic series)","10.9 upbm affinity estimate (log intensity, higher = more binding, comparable within an allelic series)"
